Bioassay records: PubChem, National Center for Advancing Translational Sciences (NCATS)
HT1080 IDH1KD tx – kills HT-1080 cells with IDH1 knockdown; Potency, µM (titrated, usually from 46.1 µM), most hits filed as cytotoxic; HT-1080 IDH1 knockdown viability, ATP luminescence, 48 h; AID 686971; actives 2% (n = 360,000)
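Using the IDH1-knockdown HT-1080 line run in the same batch and compound series as the NT line, viability after 48 h at 37 °C was determined by CellTiter-Glo luminescence and expressed as % activity.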
TGFb SMAD3 inh – TGF-b pathway inhibition; actives 1.2% (n = 410,000); HepG2 CAGA-GFP TGF-b/SMAD3 reporter, GFP fluorescence, 18 h; TGF-beta stimulated, 500 pg/mL final; Potency, µM (highest dose often 46.1 µM), hits mostly inhibitors; note: nearly all actives have a fitted effect of over 65% in size
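Inhibition was scored as loss of TGF-beta-induced (500 pg/mL final, 18 hours, 37 degrees C) GFP in HEPG2 cells carrying a CAGA-GFP reporter, in DMEM with 1% FBS. Well GFP was summed per cell; Activity was normalised to unstimulated and stimulated DMSO wells, then concentration-response fitting.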
HT1080NT lethal – kills 2HG-producing HT-1080-NT fibrosarcoma cells. HT-1080-NT fibrosarcoma viability, CellTiter-Glo ATP luminescence, 48 h. actives 1.6% (n = 360,000). Potency, µM (series often up to 46.1 µM), most hits filed as cytotoxic. AID 686970;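 note: NT is the 2HG producing partner of a matched IDH1 knockdown line; nearly all actives have a fitted effect of over 55% in size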
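HT-1080-NT; 750 cells/well; 5% FBS RPMI; 48 h compound, 37 degrees C; CellTiter-Glo luminescence; curve fitting and curve-class assignment.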
S2 tox – viability counter-screen for ATXN expression inhibitors. S2 cells (HEK-293 line with an ATXN2-luciferase reporter) viability, CellTiter-Fluor protease fluorescence, 24 h. Potency, µM (top dose mostly 56.7 µM), usual class: cytotoxic. actives 0.49% (n = 400,000); note: nearly all actives have a fitted effect of over 40% in size
HepG2 tox – kills HepG2 cells in TGF-b inhibitor counter-screen. Potency, µM (highest dose often 46.1 µM), hits mostly cytotoxic. HepG2 CAGA-GFP viability, ATP luminescence, 18 h. actives 0.76% (n = 410,000). AID 588856
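CellTiter-Glo luminescence gave cytotoxicity after 18 hours at 37 degrees C. The cells were HepG2 CAGA-GFP in 1% FBS DMEM, stimulated with 500 pg/mL TGF-beta after compound addition. %Activity was normalised to no-cell wells (complete cell-killing) and DMSO (no toxicity), and curves were fitted and classified.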
ATXN2 expr inh – inhibitors of ATXN2 expression. HEK-293 ATXN2-luciferase reporter, luminescence, 24 h. Potency, µM (doses to about 57 µM), usual class: inhibitors. actives 0.72% (n = 360,000); note: nearly all actives have a fitted effect of over 55% in size
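ATXN2-luciferase reporter cells (luciferase flanked by upstream and downstream ATXN2 gene portions) were treated 24 h at 37 °C with compounds at up to 57 uM. SteadyGlo luminescence gave expression; GF-AFC fluorescence gave viability.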
Hits are given with their value; – = inactive; ? = inconclusive; · = no result given; [ ] = another dose, or the depositor's remark. Sampled rows, rich in hits. Any-hit rate of the full collection: about 3.9%. Calls come from the whole dose curve; as a rule, active = well fitted curve in the direction sought with a large enough effect; inconclusive = small, poorly fitted or top-dose-only effect, or another doubt; inactive = no such curve, though single readings can be large; an effect the other way counts as inactive or inconclusive.

SMILES	HT1080 IDH1KD tx	TGFb SMAD3 inh	HT1080NT lethal	S2 tox	HepG2 tox	ATXN2 expr inh
CCN1CCC(N(Cc2cccc(OC)c2)C(=O)Nc2cccc(C(F)(F)F)c2)CC1	·	?	·	?	7.08µM	–
CC(=O)c1ccc(NC(=O)CCCc2nc(-c3cccc(C)c3)no2)cc1	·	–	·	?	–	–
Cc1cccc(C(=O)O/N=C(\N)Cc2ccc([N+](=O)[O-])cc2)c1	–	–	?	?	–	–
CC1=C/C(=C(\c2cc(C)c(O)c(Br)c2)c2ccccc2S(=O)(=O)O)C=C(Br)C1=O	?	–	?	11.2µM	–	?
CCOC(=O)C1=C(N)n2c(s/c(=C\c3cccs3)c2=O)=C(C(=O)OCC)C1c1cccs1 (stereo unspecified)	2.6µM	?	?	–	–	–
CCNC(=O)NCc1cccc(Cl)c1	·	·	·	–	·	–
CCOC(=O)C1=C(C)Nc2ncnn2C1/C=C/c1ccccc1 (stereo unspecified)	?	–	?	–	–	–
COCc1c(C(=O)N2CCN(C(C)C)CC2)cnn1-c1nccc(-c2cc(C)sc2C)n1	·	·	·	–	·	·
O=C(Nc1ccc(F)c(F)c1)c1cc(S(=O)(=O)NC2CCCC2)ccc1F	·	?	·	·	–	·
CC(=O)c1ccc(-n2c(=O)[nH]c(=O)c3c(N)c(C(=O)c4ccc(Cl)cc4)sc32)cc1	23.1µM	?	20.6µM	–	–	–
COc1ccc(C2C3=C(COC3=O)Oc3cc4c(cc32)OCO4)cc1OC (stereo unspecified)	?	–	5.8µM	–	–	–
Cc1ccc(Cc2c(C3CCCCC3)nc3ccc(Br)cn23)cc1	?	?	?	?	–	–
COCCN1CCC(CNCc2cn(-c3cc(C)ccc3C)nc2-c2ccccc2)C1 (stereo unspecified)	?	?	26µM	?	–	·
COc1ccc(-c2csc(N(CCCN(C)C)C(=O)c3ccccc3Cl)n2)cc1	18.4µM	?	20.6µM	–	–	?
CCCCC(F)(F)[C@@]1(O)CC[C@H]2[C@H](CC(=O)[C@@H]2CCCCCCC(=O)O)O1	·	·	·	–	·	?
Cc1ccc(CNC(=O)[C@]2(C(F)(F)F)C[C@H](CCc3ccccc3)CCCO2)o1	·	–	·	·	–	·
COc1ccccc1CNC(=O)Cn1c(=O)nc(-c2ccccc2F)c2cc(Cl)ccc21	·	–	·	·	–	·
CC(C)(C)c1ccc(Oc2ccc(NC(=O)c3ccco3)cn2)cc1	7.31µM	11.2µM	18.4µM	?	–	·
N=c1sccn1CC(=O)Nc1cc(Cl)ccc1Oc1ccccc1	?	?	16µM	?	–	?
CC1(Cc2ccc(OC(F)(F)F)cc2)C(=O)Nc2c(Cl)ccc(Cl)c21 (stereo unspecified)	?	16µM	?	?	–	?
CCc1nnc(SCc2cc(C)ccc2C)c2cc3sc(C)cc3n12	·	?	·	·	–	·
Cc1ccc(C)c(S(=O)(=O)N2CCN(c3ncccn3)CC2)c1	?	–	18µM	–	–	–
COc1cc(OC)c(NC(=O)CSC2=Nc3ccccc3N=C(c3ccc(F)cc3)C2)cc1Cl	·	–	·	–	–	–
CC(=O)c1ccccc1-c1ccc2c(c1)CC(CNC(=O)c1cc(C)on1)O2 (stereo unspecified)	·	·	·	–	·	·
CSc1ccc(-c2ccc(C(=O)NCC3CCCO3)c(N3CCC(O)CC3)n2)cc1 (stereo unspecified)	·	·	·	–	·	·
SMILES	HT1080 IDH1KD tx	TGFb SMAD3 inh	HT1080NT lethal	S2 tox	HepG2 tox	ATXN2 expr inh
CCc1ccc(CNCc2c(C(=O)O)n(Cc3cccc(F)c3)c3cc(OC)ccc23)cc1	·	?	·	31.6µM	–	?
Cc1cccc(C)c1-n1ncc(C(=O)O)c1C1CCN(C(=O)OC(C)(C)C)CC1	·	–	·	?	–	–
COc1ccccc1N=C1SC(C(=O)Nc2cccc(Cl)c2Cl)C(N)=C1C(N)=O (stereo unspecified)	?	–	15µM	?	–	–
O=C(C[n+]1c(Cl)ccc2ccccc21)c1ccc2ccccc2c1	·	–	·	·	–	·
O=C(NNc1ccccc1F)c1ccccc1	9.2µM	–	?	–	–	–
OC[C@@H]1CN(Cc2ccc(F)cc2)C[C@H](n2cnc3c(Nc4ccccc4)ncnc32)O1	–	–	–	–	–	–
Cc1ccc2c(c1)ncc[n+]2CC(=O)c1ccc(F)cc1	·	?	·	·	–	·
C/C(CC(=O)NCc1ccco1)=N\NC(=O)COc1ccc(Cl)cc1Cl	?	–	20.6µM	–	–	–[11.3 µM]
COc1cc(OC)c(C=CS(=O)(=O)Cc2ccc(OC)c(NCC(=O)O)c2)c(OC)c1	·	·	·	·	·	–
Cc1nc(-c2cccc(NC(=O)Nc3ccc([N+](=O)[O-])cc3)c2)no1	·	?	·	–	–	13µM
COc1ccc(Cl)cc1NC(=S)NNC(=O)C1(C)CC1(Cl)Cl (stereo unspecified)	–	20µM	–	–	–	–
CC(NC(=O)c1ccc(CSc2nc3ccncc3n2Cc2ccc(F)cc2)cc1)c1ccccc1 (stereo unspecified)	·	?	·	?	–	–
Cc1nc(Sc2nnnn2C)c2c3c(sc2n1)CCC3	5.2µM	?	3.3µM	–	–	–
CC(C)c1ccc(NC(=O)c2cn(C3CCCCC3)c(=O)c3c2c2ccccc2n3C)cc1	·	–	·	·	–	·
CCNC(=O)N(CC)C[C@H]1N[C@@](Cc2ccccc2)(C(=O)OC)[C@H]2C(=O)N(Cc3ccccc3)C(=O)[C@@H]12	–	–	–	–	–	–
COc1cc([C@@H]2c3cc4c(cc3[C@@H](O[C@@H]3O[C@@H]5CO[C@@H](C)O[C@H]5[C@H](O)[C@H]3O)[C@H]3COC(=O)[C@H]23)OCO4)cc(OC)c1O	?	–	–	?	–	1.12µM
Cc1ccc(-n2[nH]c(C)c(/C=N/Nc3ccc([N+](=O)[O-])cc3[N+](=O)[O-])c2=O)cc1	23.1µM	?	?	·	–	?
COC(=O)c1c(-c2cccs2)csc1NC(=O)c1ccc(Br)cc1	·	–	·	–	–	–
Cc1nc(SCC(=O)NNC(=O)c2ccc(F)cc2)c2ccccc2n1	–	–	–	–	–	–
Cc1ncc2c(c1CNC(=O)CN1CCCC1)CCN(C(=O)c1ccc(F)cc1F)C2	·	·	·	–	·	·
CN(C)CCNc1ccc2nnn3c4ccc(O)cc4c(=O)c1c23	20.6µM	?	23.1µM	?	–	?
CN1CCN(C(=O)CCCN2C(=O)/C(=C/c3cccc(Br)c3)SC2=S)CC1	18.4µM	?	?	11.2µM	–	?
CC(C)c1c(C(=O)N2CCN(CCO)CC2)cnn1-c1nccc(-c2cccs2)n1	·	·	·	–	·	·
CS(=O)(=O)c1cc([N+](=O)[O-])c(Sc2nc3ccccc3[nH]2)c([N+](=O)[O-])c1	10µM	?	11µM	?	–	?
CCCCCc1ccc(OCCOCCn2c[n+](C)c3ccccc32)c(CCCCC)c1	?	?	?	17.8µM	–	·
